Source: PubChem BioAssay
The list is not random: actives were taken first. Their share in the collection is about 17%.
TDP1 cell CPT: DT40-hTDP1 cell growth loss with CPT; chicken DT40 Tdp1-/-;hTDP1 cells + 20 nM CPT, ATP luminescence, 48 h; Potency, µM (highest dose often 46.2 µM), inactives show top-dose activity change, negative = growth inhibition, most hits filed as inhibitors; hit rate 12% among 420,000; further: on the % scale 0 is the no-effect control and ±100 the full control effect; nearly all actives have a fitted effect of over 55% in size
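Chicken DT40 Tdp1-/- cells complemented with human TDP1, 400 cells/well, exposed to compounds plus 20 nM camptothecin for at least 48 h at 37 C; viability read as ATP content by CellTiter-Glo luminescence.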
DT40 TDP1 no CPT: qHTS for Inhibitors of human tyrosyl-DNA phosphodiesterase 1 (TDP1): qHTS in cells in absence of CPT; Potency, µM (top dose mostly 46.2 µM), for inactives: top-dose activity change, negative = growth inhibition, usual class: inhibitors; hit rate 15% among 420,000; AID 686978, 2013; DT40 Tdp1-/- hTDP1 cells, no CPT, ATP luminescence, 48 h; further: on the % scale 0 is the no-effect control and ±100 the full control effect; nearly all actives have a fitted effect of over 55% in size
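Camptothecin absent (DMSO only). Human TDP1-complemented DT40 knockout cells, 400 cells/well, 37 °C for minimum 48 hr; ATP measured via CellTiter-Glo, 30 min dark incubation, luminescence.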
ATXN viability: reduces viability in counter-screen for ATXN expression inhibitors; S2 cells (HEK-293 line with an ATXN2-luciferase reporter) viability, CellTiter-Fluor protease fluorescence, 24 h; Potency, µM (titrated, usually from 56.7 µM), most hits filed as cytotoxic; hit rate 0.49% among 400,000; further: nearly all actives have a fitted effect of over 40% in size
TGFb inhibitor: inhibitors of TGF-b signaling. HepG2 CAGA-GFP TGF-b/SMAD3 reporter, GFP fluorescence, 18 h; TGF-beta stimulated, 500 pg/mL final. Potency, µM (titrated, usually from 46.1 µM), for inactives: at the highest dose activity, negative = inhibition, hits mostly inhibitors. hit rate 1.2% among 410,000. AID 588855; further: on the % scale 0 is the no-effect control and ±100 the full control effect; nearly all actives have a fitted effect of over 65% in size
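First, reporter cells (HEPG2 CAGA-GFP) rested 2 h at 37 degrees C. Next, compounds were pinned in and TGF-beta added to 500 pg/mL final. After 18 h, GFP was imaged per cell and summed per well.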
ATXN2 expr inh: ATXN2 expression inhibition | Potency, µM (top dose mostly 57 µM), for inactives: at the highest dose activity change, negative = inhibition, most hits filed as inhibitors | hit rate 0.72% among 360,000 | HEK-293 ATXN2-luciferase reporter, luminescence, 24 h; further: on the % scale 0 is the no-effect control and ±100 the full control effect; nearly all actives have a fitted effect of over 55% in size
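qHTS (up to 57 uM final) was run with 24 h compound exposure of reporter cells at 37 °C. Each well was multiplexed: SteadyGlo luminescence measured ATXN2-luciferase expression after a fluorogenic Gly-Phe-AFC viability readout (25 uM final).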
HepG2 viability: counter-screen for TGF-b inhibitors: cytotoxicity in HepG2 cells; HepG2 CAGA-GFP viability, ATP luminescence, 18 h; Potency, µM (highest dose often 46.1 µM), for inactives: at the highest dose activity change, negative = cytotoxicity, most hits filed as cytotoxic; hit rate 0.76% among 410,000
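CellTiter-Glo luminescence gave cytotoxicity after 18 hours at 37 degrees C. The cells were HepG2 CAGA-GFP in 1% FBS DMEM, stimulated with 500 pg/mL TGF-beta after compound addition. %Activity was normalised to no-cell wells (complete cell-killing) and DMSO (no toxicity), and curves were fitted and classified.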
Active calls of the source: *; i = inactive; u = inconclusive; x = no result given. The call rests on the fitted dose curve; in most records, active means well fitted curve in the direction sought with a large enough effect; inconclusive means small, poorly fitted or top-dose-only effect, or another doubt; inactive means no such curve, though single readings can be large; an effect the other way counts as inactive or inconclusive. Potency means the concentration at half of the fitted maximal effect.

SMILES | TDP1 cell CPT | DT40 TDP1 no CPT | ATXN viability | TGFb inhibitor | ATXN2 expr inh | HepG2 viability
N#CN1CCC(NS(=O)(=O)c2ccc(C(F)(F)F)cc2)CC1 | x | x | i | -6% | -6% | -15%
c1ccc2c(c1)Nc1ccncc1S2 | -19% | u | i | u | 14% | 31%
O=C(C1=C[C@H](C2CCCCC2)C[C@H](OCc2ccc(CO)cc2)O1)N1CCOCC1 | u | u | i | -18% | 8% | -29%
CCc1cn(C2CC(O)C(CO)O2)c(=O)[nH]c1=O (stereo not given) | u | -28% | i | 14% | 7% | 3%
COc1ccc(N=C(C)C2=C(O)c3ccccc3C2=O)cc1 | 23µM* | u | u | -19% | -35% | -11%
CCn1c(CNC(C)=O)nnc1SCC(=O)c1ccc(Br)cc1 | -21% | -15% | i | -21% | 0% | 22µM*
C=Cc1ccc(Cn2c(C)c(CNCc3cccc(Br)c3)c(C(=O)O)c2C)cc1 | 5% | -13% | i | -2% | 2% | 4%
CCc1cccc(CC)c1NC(=O)c1cccc(S(=O)(=O)N2CCN(C)CC2)c1 | -8% | 3% | i | -7% | -8% | 2%
COc1ccc(CCNC(=O)c2ccc(CSc3ccc(Cl)cc3)o2)cc1OC | 13µM* | 13µM* | x | x | x | x
COc1ccc(C(=O)NC2=NCCS2)cc1S(=O)(=O)N1CCCCC1C (stereo not given) | -2% | -24% | i | -23% | x | 3%
COc1ccc(-c2csc3ncnc(N4CCN(C(=O)c5ccco5)CC4)c23)cc1 | 23µM* | u | u | u | u | -3%
CC(C)(C)c1cnc(CSc2cnc(NC(=O)C3CCNCC3)s2)o1 | x | x | x | x | 0.31µM* | x
CCOc1ccc(CN2CCc3nc(Nc4ccc5c(c4)OCCO5)ncc3C2)cc1 | u | u | i | -8% | 13% | -23%
CC(C)(C)c1ccc(-n2ncc3c2CCCC3NC(=O)CCC2=NNC(=O)CC2)cc1 (stereo not given) | 9.2µM* | 3.3µM* | i | -8% | x | -28%
Cc1ccc(OCCn2ccnc2)c(C)c1 | -9% | 9% | i | -23% | -12% | -9%
O=C(Nc1nccs1)c1ccc(-c2cccc([N+](=O)[O-])c2)o1 | -27% | u | i | 15% | -20% | 4%
COCCNC(=O)CSc1nc(-c2ccccc2)[nH]c1-c1ccc(OC)cc1 | -22% | u | x | -31% | x | -31%
CC(=O)Nc1ccc(NC(=O)c2cccc(S(=O)(=O)N3CCCCCC3)c2)cc1 | u | u | u | -27% | -3% | -14%
CN1CCN(CCOc2ccc(Cl)c(Cl)c2)CC1 | 16µM* | u | i | 2% | 1% | -32%
O=C(Cn1nc(-c2ccccc2)nc1-c1ccccc1)OC1CCCCC1 | u | 18µM* | i | -30% | -5% | -21%
Fc1ccc(/C=N/NC(=S)Nc2ccc(Cl)cc2Cl)cc1 | 7.3µM* | 5.2µM* | u | 1% | u | 0%
COc1ccc(N(CC(=O)N2CCc3ccccc3C2)S(=O)(=O)c2ccccc2)cc1 | 18µM* | 18µM* | i | 0% | -17% | -17%
OC(c1ccc2ccccc2c1)c1ncc(-c2ccc(C(F)(F)F)cc2)[nH]1 (stereo not given) | u | u | u | u | u | -36%
CCC(C)(C)n1nnnc1C(c1ccccc1)N1CCc2ccccc2C1 (stereo not given) | u | 23µM* | u | 0% | -4% | 8%
Cc1cc(C)c2c(ccc3ccccc32)n1 | 2% | -14% | u | -37% | -6% | 1%
SMILES | TDP1 cell CPT | DT40 TDP1 no CPT | ATXN viability | TGFb inhibitor | ATXN2 expr inh | HepG2 viability
O=C(Nc1ccc(S(=O)(=O)Nc2ncccn2)cc1)C1COc2ccccc2O1 (stereo not given) | 1% | -9% | i | 17% | 20% | 6%
COc1ccc(N2CCN(C(=O)CN(CCc3ccccc3)S(C)(=O)=O)CC2)cc1 | u | u | i | 6% | -9% | 5%
O=C(COc1ccc(S(=O)(=O)N2CCOCC2)cc1)Nc1ccccc1F | -6% | -19% | i | -3% | 7% | -1%
CCn1cc(C(=O)O)c(=O)c2cc(F)c(N3CCN(C(=S)NC(=O)c4ccc(F)cc4)CC3)cc21 | u | u | i | 2% | -3% | -21%
O=C(C1CCC(Cn2c(=O)c3sccc3n(Cc3cccc(F)c3)c2=O)CC1)N1CCCCC1 (stereo not given) | u | 5.8µM* | i | u | u | -6%
Nc1nc(NCc2ccc(Cl)cc2)c2[nH]cnc2n1 | u | u | x | 6% | x | 2%
COc1cc(C(=O)NCC(c2cccs2)N2CCOCC2)ccc1OCc1ccc(Cl)cc1 (stereo not given) | 6.5µM* | 3.7µM* | i | -15% | x | -3%
COc1ccc(S(=O)(=O)N2CCOC2CNC(=O)C(=O)NCCc2c[nH]c3ccccc23)cc1 (stereo not given) | 16µM* | u | i | -12% | -18% | -19%
CCOc1ccc(/C=N/NC(=O)c2nnn(-c3nonc3N)c2CN2CCC(C)CC2)cc1 | -22% | u | i | 2% | 1% | -15%
CC(C)c1ccc(O)c(NC(=S)NC(=O)c2ccc3c(c2)OCO3)c1 | 13µM* | 15µM* | i | 14µM* | 36% | -84%
CC1CCN(S(=O)(=O)c2ccc3nc(NCc4ccc(N(C)C)cc4)ccc3c2)CC1 | 23µM* | 12µM* | u | u | u | -12%
CCOC(=O)c1c(C)[nH]c(C(=O)CN(C)CC(=O)Nc2ccccc2Cl)c1C | u | 21µM* | i | -12% | -12% | -13%
Cc1cc(Nc2ccccc2O)nc(C)n1 | 0% | 3% | i | -2% | 12% | -4%
